# Screening results from PubChem.
# PLC-beta3 inh: human PLC-beta3 inhibitors, primary screen, biochemical, fluorescence. 1-phosphatidylinositol 4,5-bisphosphate phosphodiesterase beta-3 (Homo sapiens), Q01970. Purified PLC-beta3, fluorogenic substrate. inhibition, % at 12.2 µM. actives 0.18% (n = 370,000). AID 720704, 2013; in the data active = inhibition above about 11%;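 note: 0% = median of compound wells on plate and 100% = full blocker control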
# ADAM17 inh: ADAM17 inhibitors, primary screen, biochemical, QFRET. recombinant ADAM17, EDANS/DABCYL FRET peptide cleavage. Disintegrin and metalloproteinase domain-containing protein 17 (Homo sapiens), P78536. AID 720648, 2013. inhibition, % at 6.95 µM. actives 0.83% (n = 370,000);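 active = inhibition above the mean of compounds lying between control limits plus 3 SD, set per campaign, cut at about 8.5% in these data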;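 note: 0% = DMSO-only wells as the low control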
# proKLK7 act: proKLK7 zymogen activators, primary screen, biochemical, fluorescence intensity | Kallikrein-7 (Homo sapiens), P49862 | purified proKLK7, EDANS-DABCYL substrate fluorescence; 100% is mature enzyme control, 0% vehicle | activation, % at 7 µM | actives 0.9% (n = 370,000);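 active = activation above the mean of all tested compounds plus 3 SD, computed per campaign excluding outliers beyond control limits, cut at about 13% in these data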
# Target sequence (P49862 whole entry, looked up): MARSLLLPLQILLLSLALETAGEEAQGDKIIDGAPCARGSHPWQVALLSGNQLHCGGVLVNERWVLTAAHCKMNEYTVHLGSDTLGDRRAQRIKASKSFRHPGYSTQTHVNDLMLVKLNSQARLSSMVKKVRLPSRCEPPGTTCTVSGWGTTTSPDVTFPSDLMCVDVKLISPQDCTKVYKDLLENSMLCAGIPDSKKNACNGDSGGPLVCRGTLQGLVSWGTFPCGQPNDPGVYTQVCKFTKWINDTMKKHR
# ADAM10 inh: human ADAM10 inhibitors, primary screen, biochemical, QFRET, HTS; Disintegrin and metalloproteinase domain-containing protein 10 (Homo sapiens), O14672; recombinant ADAM10, EDANS/DABCYL FRET peptide cleavage, 3 h; inhibition, % at 7 µM; actives 0.62% (n = 370,000);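 active = inhibition above a per-campaign cutoff equal to the mean of compounds falling between control-based bounds plus 3 SD, cut at about 20% in these data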;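 note: 0% = DMSO wells while the 100% control is not disclosed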
# PLC-gamma1 inh: PLC-gamma1 enzyme inhibitors, primary screen, biochemical, fluorescence, purified enzyme; fluorogenic substrate; inhibition, % at 12.2 µM; actives 0.84% (n = 370,000); AID 720700, 2013; in the data active = inhibition above about 9.5%
# ADAM10 confirm: human ADAM10 inhibitors, confirmation, biochemical, QFRET, triplicate. shares compounds with ADAM10 inh. ADAM10 QFRET peptide cleavage, EDANS fluorescence. actives 1% (n = 2,100). inhibition, % at 6.95 µM. AID 743208, 2013;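 active = inhibition above about 20% chosen separately for each screening run, limit read from the data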;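 note: 0% = DMSO wells and 100% = marimastat wells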
# ADAM17 counter: ADAM17 inhibitors, counter-screen for ADAM10 exosite inhibitor project, biochemical, QFRET, high throughput; shares compounds with ADAM10 inh; inhibition, % at 6.95 µM; ADAM17 QFRET peptide cleavage, EDANS fluorescence; actives 0.5% (n = 2,100);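 active = mean triplicate inhibition above the solvent-only control wells' mean plus 3 SD, cut at about 12% in these data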;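 note: 0% = DMSO wells and 100% = marimastat wells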
# ADAM10 counter: ADAM10 inhibitors, counter-screen for ADAM17 exosite inhibitor project, biochemical, FRET, human ADAM10. inhibition, % at 6.95 µM. actives 47% (n = 2,900). shares compounds with ADAM17 inh. recombinant ADAM10, EDANS/DABCYL FRET peptide cleavage, 3 h;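 active = mean inhibition over the triplicate runs exceeds the activity threshold set in the earlier primary screen, cut at about 20% in these data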;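 note: 0% = DMSO wells and 100% = marimastat wells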
# ADAM17 confirm: ADAM17 inhibitors, hit retest, confirmation, biochemical, QFRET peptide cleavage | shares compounds with ADAM17 inh | AID 743257, 2014 | recombinant ADAM17, EDANS/DABCYL QFRET peptide cleavage | actives 65% (n = 2,900) | inhibition, % at 6.95 µM;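 active = mean inhibition across replicates above the hit cutoff set in the primary screen, cut at about 8.5% in these data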;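 note: 0% = DMSO wells and 100% = marimastat wells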
# * hit, by the source's call; · = no result shown. Sampled rows, rich in hits. Any-hit rate of the full collection: about 2.9%.
SMILES,PLC-beta3 inh,ADAM17 inh,proKLK7 act,ADAM10 inh,PLC-gamma1 inh,ADAM10 confirm,ADAM17 counter,ADAM10 counter,ADAM17 confirm
COc1ccc(-c2nnc(SCc3nc4ccccc4c(=O)[nH]3)o2)cc1,-8,-2,1,-2,-2,·,·,·,·
Cc1ccc(NC(=O)c2cccc(NC3=NC4CS(=O)(=O)CC4S3)c2)cc1 (stereo not given),2,2,-1,-4,0,·,·,·,·
O=C(C1CCC(Cn2c(=S)[nH]c3ccccc3c2=O)CC1)N1CCN(c2ccccc2)CC1 (stereo not given),5,9.1*,0,25*,2,11,3,17,7
CCOc1cc(N2CCCC2)ccc1[N+](=O)[O-],4,9.3*,0,20*,7,1,0,17,7
O=C(Nc1ccc(C(F)(F)F)cc1)c1cc(S(=O)(=O)NCC2COc3ccccc3O2)ccc1F (stereo not given),0,13*,-1,25*,0,5,2,51*,24*
O=C(Cc1c(Sc2ccccc2)c2ccccc2n1Cc1ccccc1)NCCO,3,14*,1,30*,6,5,1,15,9.1*
COc1ccc(CN(C(=O)c2nsc(Cl)c2Cl)C(C(=O)NC2CCCCC2)c2ccc(OC)cc2)cc1 (stereo not given),6,8.8*,0,28*,6,7,2,8,9.6*
Cc1cccc(COC[C@H](Cc2ccccc2)N2CCN(C(=O)c3ccc(Cl)c(Cl)c3)CCC2=O)c1,1,3,1,9,0,·,·,·,·
CCN1CCN(C(CNS(=O)(=O)c2ccc(Br)cc2)c2cccnc2)CC1 (stereo not given),-9,-1,0,-1,-2,·,·,·,·
N#CC(=Cc1ccnc2ccccc12)c1ccccc1,-200,-39,-14,-148,-163,·,·,·,·
COc1ccc(OC)c(COC(=O)c2cccc(S(=O)(=O)N3CCCCC3)c2)c1,-6,-21,0,-6,4,·,·,·,·
Cc1ccc2ncnc(NCCCN3CCOCC3)c2c1,-1,-5,0,2,-2,·,·,·,·
CC(C)CC(C(=O)OCC(=O)Nc1cccc(Cl)c1)N1C(=O)C2CC=CCC2C1=O (stereo not given),9,17*,0,35*,8,3,0,27*,11*
CCc1cc2c(-c3ccccc3)cc(=O)oc2cc1OC(C)C(C)=O (stereo not given),-75,-5,-1,-22,-51,·,·,·,·
N#CCC[C@H]1CC[C@]2(CCCN(Cc3ccc(Br)cc3)C2)O1,1,0,1,-1,-1,·,·,·,·
O=C(NCC(F)(F)F)c1cc2c(c(-c3cccc(-c4ccccc4F)c3)n1)[C@@H](CCO)N(C(=O)CC1CC1)C2,2,10*,1,20*,2,2,0,13,11*
Cc1cc(C)n2c(NCc3ccccc3)c(-c3cc4ccccc4o3)nc2n1,-46,-5,0,-19,-30,·,·,·,·
O=C(CSc1ccc2ccccc2c1Br)Nc1cccc(S(=O)(=O)NC2=NCCCCC2)c1,-2,14*,0,35*,6,5,2,28*,20*
COc1ccc(OC)c(-c2csc(NC(=O)CSc3ccccc3)n2)c1,-2,10*,0,20*,2,6,2,25*,11*
Cc1ccc(CN2CCC[C@]3(N[C@H](c4ccc(C(F)(F)F)cc4)[C@@H]4C(=O)N(Cc5ccccc5)C(=O)[C@@H]43)C2=O)cc1,4,9.7*,1,20*,2,2,1,38*,22*
COc1ccc(C(c2nnnn2-c2ccc(OC)cc2)N2CCN(C/C=C/c3ccccc3)CC2)cc1 (stereo not given),-1,2,1,15,3,·,·,·,·
O=C(COc1ccc(Br)cc1)N1CCN(c2ccc([N+](=O)[O-])c(N3CCCCC3)c2)CC1,5,11*,0,24*,5,8,1,32*,18*
CC(C)Cn1c(-c2ccc(Br)cc2)c[nH]c1=S,0,14*,1,26*,4,1,0,6,9.0*
C#CCN(C[C@H]1[C@H](OC(=O)NCc2ccccc2F)[C@H](OC(=O)NCc2ccccc2F)C[C@H]2C(=O)N(c3ccccc3)C(=O)[C@@H]12)S(=O)(=O)c1ccc(C)cc1,0,9.0*,0,29*,3,7,2,9,5
COc1ccc(OC)c(NC(=O)C2C3C=CC(C3)C2C(=O)NCc2ccccn2)c1 (stereo not given),-10,9.6*,0,30*,4,-1,-1,3,8
Cc1ccc([C@H]2N[C@]3(CCCN(Cc4ccc(C(F)(F)F)cc4)C3=O)[C@H]3C(=O)N(Cc4ccccc4)C(=O)[C@@H]23)cc1,6,12*,0,28*,8,4,1,34*,20*
O=C(NCC1COc2ccccc2O1)c1cccc(S(=O)(=O)N2CCN(c3ccccc3)CC2)c1 (stereo not given),-5,9.9*,-2,21*,-1,6,2,13,13*
CCn1cc(/C=C(\NC(=O)c2ccccc2F)C(=O)NCCCn2ccnc2)c2ccccc21,-8,3,0,-2,0,·,·,·,·
O=C(c1ccc(F)cc1Cl)N1CCCC(c2nc(-c3cccs3)no2)C1 (stereo not given),1,-1,0,-2,0,·,·,·,·
O=C(NC1CCCC1)C(C1CC1)n1c(-c2ccccn2)nc2ccccc21 (stereo not given),-5,-12,0,-39,-2,·,·,·,·
